# Source: PubChem BioAssay (NCATS)
# Inconclusive results are not listed. Entries that show only a call come without a potency. Active and inactive are the calls of the source. Calls come from the whole dose curve; as a rule, active = well fitted activation curve with a large enough effect; inconclusive = small, poorly fitted or top-dose-only effect; inactive = flat fitted curve, though single readings scatter.
# Test: Cellular Toxicity (caspase-3) SK-N-SH (AID 661)
# Conditions: SK-N-SH caspase-3 activation, qHTS; caspase-3 activation: at 91.7 µM (top of the series), DMSO as zero, staurosporine as full
# In short: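 Caspase 3/7 activation is measured as a luminescence increase from aminoluciferin released by substrate cleavage in SK-N-SH cells after 16 hr compound treatment; values are AC50 from concentration-response curves.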
row,Compound,Potency
1,Oc1ccc(/C=C/c2cc(O)cc(O)c2)cc1,inactive
2,C[C@H]1O[C@@H](O[C@H]2[C@@H](O)C[C@H](O[C@H]3[C@@H](O)C[C@H](O[C@H]4CC[C@@]5(C)[C@H](CC[C@@H]6[C@@H]5C[C@@H](O)[C@]5(C)[C@@H](C7=CC(=O)OC7)CC[C@]65O)C4)O[C@@H]3C)O[C@@H]2C)C[C@H](O)[C@@H]1O,inactive
3,CCOC(C)OCC,inactive
4,OCC(O)CO,inactive
5,OCc1ccccc1,inactive
6,Cc1ccc(S(=O)(=O)O)cc1C,inactive
7,Nc1nccs1,inactive
8,CC1=CCC2CC1C2(C)C (stereo not given),inactive
9,CCCCC,inactive
10,COC(=O)c1ccccc1O,inactive
11,Nc1ccc(N=Nc2ccccc2)c(N)n1,inactive

# Test: Cellular Toxicity (caspase-3) H-4-II-E (AID 663);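 note: cells exposed to compound for 16 hr before readout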
# Conditions: H-4-II-E rat hepatoma, scaled: DMSO 0%, 100 µM tamoxifen 100%; series mostly up to 92.2 µM
# In short: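 Apoptosis induction is scored as increased luminescence from caspase 3/7 substrate cleavage in rat hepatoma H-4-II-E cells exposed to compound for 16 hr. Activity is scaled between DMSO and 100 uM tamoxifen.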
row,Compound,outcome
1,C[C@H]1O[C@@H](O[C@H]2[C@@H](O)C[C@H](O[C@H]3[C@@H](O)C[C@H](O[C@H]4CC[C@@]5(C)[C@H](CC[C@@H]6[C@@H]5C[C@@H](O)[C@]5(C)[C@@H](C7=CC(=O)OC7)CC[C@]65O)C4)O[C@@H]3C)O[C@@H]2C)C[C@H](O)[C@@H]1O,inactive
2,CCOC(C)OCC,inactive
3,OCC(O)CO,inactive
4,OCc1ccccc1,inactive
5,Cc1ccc(S(=O)(=O)O)cc1C,inactive
6,Nc1nccs1,inactive
7,CCCCC,inactive
8,COC(=O)c1ccccc1O,inactive
9,Nc1ccc(N=Nc2ccccc2)c(N)n1,inactive
